Assay results published in PubChem BioAssay AID434985 (The Scripps Research Institute Molecular Screening Center, 2010).
The list shows a part of the results. Activity calls are given as the source filed them.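 How the source made its calls: active means mean percent activation over triplicates above a cutoff set from solvent-only control plates; inactive means the rest.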

Target: Oxytocin receptor (Homo sapiens) (UniProt P30559)
Experiment: human OXTR potentiators, confirmation, fluorescence, CHO-OTR cells, triplicate (AID 434985);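 further: compounds tested in the presence of an EC15 dose of oxytocin; 0% = EC15 oxytocin with DMSO and 100% = EC100 oxytocin with DMSO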
Settings: Fluo-8 calcium fluorescence, potentiation, at 3 µM, hits give high values, scaled from low-dose to maximal oxytocin

Oxytocin receptor (Homo sapiens), sequence (P30559 whole entry, looked up): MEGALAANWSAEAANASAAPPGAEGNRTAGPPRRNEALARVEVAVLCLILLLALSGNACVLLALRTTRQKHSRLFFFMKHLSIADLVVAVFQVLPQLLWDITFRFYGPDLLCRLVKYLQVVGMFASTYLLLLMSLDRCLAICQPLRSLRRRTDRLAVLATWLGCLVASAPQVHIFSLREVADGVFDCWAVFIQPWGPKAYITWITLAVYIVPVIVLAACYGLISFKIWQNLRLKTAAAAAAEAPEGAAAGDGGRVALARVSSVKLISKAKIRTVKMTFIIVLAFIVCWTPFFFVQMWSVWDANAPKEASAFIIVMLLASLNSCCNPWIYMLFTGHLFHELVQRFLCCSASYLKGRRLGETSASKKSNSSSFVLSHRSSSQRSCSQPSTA

activation, inactive:
Cc1cc(C)cc(NC(=O)CSc2ccccc2)c1 -0.71%
COCCn1c(CN(Cc2ccccc2)Cc2ccccc2)nc2c1c(=O)n(C)c(=O)n2C -1.46%
Cc1ccc(OCC(O)CN2CCN(CC(O)COc3ccc(C)cc3Cl)CC2)c(Cl)c1 (configuration not stated) -3.49%
CCCCn1c(N)c(N2CCOCC2)c(=O)n(CC(=O)NCCc2ccccc2)c1=O -3.12%
CCCCNc1c(-c2ccc(OC)c(Sc3ccc(OC)cc3)c2)nc2ccc(Cl)cn12 -4.15%
CNc1nnc(-c2ccco2)s1 -4.03%
COc1cc2c(cc1OC)C(c1ccc(C)o1)CC(=O)N2 (configuration not stated) -4.74%
